Values without a mark were called inactive. Records with an inconclusive call do not appear. Entries that show only a call come without a potency. The source made the active and inactive calls. Unless noted, the call rests on the fitted dose curve; in most records, active means well fitted curve in the direction sought with a large enough effect in the repeat runs; inconclusive means weak or mixed curves; inactive means no such curve, though single readings can be large; an effect the other way counts as inactive or inconclusive.
Key:
[1] = qHTS assay for small molecule agonists of the p53 signaling pathway (AID 651631; calls by dose curve; further: nearly all actives have a fitted effect of over 15% in size)
How it was run: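 HCT-116 cells carrying a beta-lactamase reporter under p53 response elements were dosed with compound for 16 h at 37 °C. LiveBLAzer B/G FRET substrate was then added for 2 h at room temperature, and fluorescence intensity was read to detect pathway agonism.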

[2] = qHTS assay for small molecule agonists of the p53 signaling pathway - cell viability (AID 651633; calls by dose curve;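 further: p53RE-bla HCT reporter cells with a stable beta-lactamase p53 reporter; series mostly up to about 83 µM; nearly all actives have a fitted effect of over 30% in size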)
How it was run: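 p53RE-bla cells, seeded at 4,000 per well and rested 5 h at 37 C/5% CO2, received compounds in DMSO for 16 h at 37 C. CellTiter-Glo was then added, and luminescence was read after 30 min at room temperature to gauge cytotoxicity.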

[3] = qHTS assay for small molecules that induce genotoxicity in human embryonic kidney cells expressing luciferase-tagged ATAD5 - cell viability (AID 651634; calls by dose curve; further: nearly all actives have a fitted effect of over 25% in size)
How it was run: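 HEK293T ATAD5-luc cells, 2,000/well; compound 15.5 hr, 37C/5% CO2; CellTiter-Fluor 30 min, 37C; fluorescence read.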

[4] = qHTS assay to test for compound auto fluorescence at 590 nm (red) in HepG2 cells (AID 720674)
How it was run: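 Intrinsic compound fluorescence in the red window (Ex/Em 540/590 nm) is measured in attached HepG2 cells exposed for 1 hr, DMSO vehicle as baseline, benchmarked to Rose Bengal sodium.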

[5] = qHTS assay to test for compound auto fluorescence at 535 nm (green) in HepG2 cells (AID 720675)
[6] = qHTS assay to test for compound auto fluorescence at 460 nm (blue) in HEK293 cells (AID 720678)
How it was run: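 Blue-channel (Ex/Em 405/460 nm) intensity measured in HEK293 cultures after overnight compound exposure at 37C; signal expressed relative to triamterene. Cells plated 2,000 per well in 10% dialyzed FBS medium and allowed 4-5 hr to attach.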

[7] = qHTS assay to test for compound auto fluorescence at 590 nm (red) in HEK293 cells (AID 720679)
How it was run: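 Red-channel autofluorescence (Ex/Em 540/590 nm; Rose Bengal sodium reference) was measured after overnight 37C, 5% CO2 exposure of attached HEK293 cells, 2,000 per well in medium with 10% dialyzed FBS.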

[8] = qHTS assay to test for compound auto fluorescence at 535 nm (green) in HEK293 cells (AID 720680)
[9] = qHTS assay to test for compound auto fluorescence at 460 nm (blue) in HEK293 cell free culture (AID 720681)
How it was run: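 Test compounds were pinned into cell-free culture medium (DMEM with 10% FBS) and fluorescence was read directly at Ex/Em 405/460 nm. Signals were expressed as fluorescence equivalents of triamterene, with DMSO vehicle as control.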

[10] = qHTS assay to test for compound auto fluorescence at 535 nm (green) in HEK293 cell free culture (AID 720682)
How it was run: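 Green-label autofluorescence (485 nm excitation, 535 nm emission) measured on compound added to cell-free culture medium (DMEM, 10% FBS). Output is expressed relative to fluorescein.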

[11] = qHTS assay to test for compound auto fluorescence at 590 nm (red) in HEK293 cell free culture (AID 720683)
How it was run: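 Tox21 10K library compounds were pinned into cell-free DMEM with 10% FBS and fluorescence was read at excitation 540 nm. Activity is expressed as Rose Bengal sodium equivalency.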

[12] = qHTS assay to test for compound auto fluorescence at 590 nm (red) in HepG2 cell free culture (AID 720684)
How it was run: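 Readout: intrinsic compound fluorescence at 590 nm emission after 540 nm excitation, scaled to Rose Bengal sodium. Matrix was cell-free MEM with 10% FBS; DMSO vehicle wells served as control.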

[13] = qHTS assay to test for compound auto fluorescence at 460 nm (blue) in HepG2 cell free culture (AID 720685)
How it was run: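 Cell-free plates of MEM plus 10% FBS received 23 nL compound or DMSO vehicle; blue-channel (405/460 nm) intensity scored against triamterene as reference fluorophore.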

[14] = qHTS assay to test for compound auto fluorescence at 535 nm (green) in HepG2 cell free culture (AID 720686)
[15] = qHTS assay to test for compound auto fluorescence at 460 nm (blue) in HepG2 cells (AID 720687)
How it was run: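 Cells (2,000/well in MEM with 10% FBS) attached overnight at 37 C, then were exposed to compound or DMSO for 1 hr at 37 C, 5% CO2. Fluorescence read at Ex/Em 405/460 nm, expressed as triamterene-equivalent signal.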

[16] = target: Glucocorticoid receptor (Homo sapiens) (UniProt P04150); assay: qHTS assay to identify small molecule antagonists of the glucocorticoid receptor (GR) signaling pathway (AID 720692; active means well fitted inhibition curve with a large enough effect in the signal ratio in the repeat runs, not every such curve was filed as active; the % refers to the signal ratio)
How it was run: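 Read-out: beta-lactamase FRET substrate fluorescence, 2 h at room temperature, in HeLa cells stably carrying a GRE-driven bla reporter. Compounds were co-incubated with 5 nM dexamethasone agonist (final) for 18 h at 37 C.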

[17] = qHTS assay for small molecules that induce genotoxicity in human embryonic kidney cells expressing luciferase-tagged ATAD5 (AID 651632); further: nearly all actives have a fitted effect of over 15% in size
How it was run: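 Luminescence read-out: after 16 hr compound exposure at 37C, ATAD5-luciferase HEK293T cells received Amplite, 30 min RT, then CCD imaging. A rise in signal marks genotoxic stress.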

[18] = qHTS assay for small molecule disruptors of the mitochondrial membrane potential - cell viability (AID 720634; calls by dose curve;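 further: human HepG2 liver cancer cells; series mostly up to about 83 µM; nearly all actives have a fitted effect of over 20% in size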)
How it was run: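 Luminescence from CellTiter-Glo (ATP content) gave viability in HepG2 cells, read in the same wells as the MMP dye assay after 1 hr compound exposure at 37 C.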

[19] = qHTS assay for small molecule disruptors of the mitochondrial membrane potential (AID 720635); further: potency means the concentration at half of the fitted maximal effect
How it was run: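 HepG2 cells (2,000/well) attached overnight at 37C, then took compound for 1 hr at 37C, 5% CO2. Mito-MPS dye was added for 30 min; fluorescence was read at 490/535 nm (monomers) and 540/590 nm (aggregates).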

[20] = target: Glucocorticoid receptor (Homo sapiens) (UniProt P04150); assay: qHTS assay to identify small molecule agonists of the glucocorticoid receptor (GR) signaling pathway (AID 720691; active means well fitted activation curve with a large enough effect in the signal ratio in the repeat runs, not every such curve was filed as active; the % refers to the signal ratio)
How it was run: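 HeLa GR-bla reporter line; cells pre-incubated 4 h, compound in DMSO 18 h at 37 C; LiveBLAzer B/G FRET substrate 2 h RT; fluorescence intensity read-out.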

Glucocorticoid receptor (Homo sapiens), sequence (P04150 whole entry, looked up): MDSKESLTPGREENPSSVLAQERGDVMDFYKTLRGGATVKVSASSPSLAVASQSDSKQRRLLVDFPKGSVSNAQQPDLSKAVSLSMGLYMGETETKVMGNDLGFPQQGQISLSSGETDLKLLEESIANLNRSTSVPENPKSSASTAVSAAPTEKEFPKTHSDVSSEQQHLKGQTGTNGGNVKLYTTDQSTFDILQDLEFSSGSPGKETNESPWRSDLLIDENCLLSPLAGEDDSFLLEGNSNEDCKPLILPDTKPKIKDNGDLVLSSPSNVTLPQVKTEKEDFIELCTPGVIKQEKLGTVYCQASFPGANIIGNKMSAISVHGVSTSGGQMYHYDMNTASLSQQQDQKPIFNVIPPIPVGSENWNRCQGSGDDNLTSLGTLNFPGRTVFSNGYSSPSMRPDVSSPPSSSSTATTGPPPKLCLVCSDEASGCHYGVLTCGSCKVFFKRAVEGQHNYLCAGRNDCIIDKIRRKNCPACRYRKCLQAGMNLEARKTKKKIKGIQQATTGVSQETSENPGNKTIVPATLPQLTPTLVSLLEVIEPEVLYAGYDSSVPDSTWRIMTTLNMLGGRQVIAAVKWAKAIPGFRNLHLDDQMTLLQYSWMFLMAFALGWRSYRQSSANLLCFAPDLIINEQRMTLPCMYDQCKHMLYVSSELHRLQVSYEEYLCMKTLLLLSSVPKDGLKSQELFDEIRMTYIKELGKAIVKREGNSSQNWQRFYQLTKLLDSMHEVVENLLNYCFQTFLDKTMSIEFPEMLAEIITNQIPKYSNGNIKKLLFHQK

## CC(=O)C1C(=O)C=C(C)OC1=O (stereo not given)
[1]
  outcome: inactive
[2]
  outcome: inactive
[3]
  Potency: inactive
[4]
  outcome: inactive
[5]
  outcome: inactive
[6]
  outcome: inactive
[7]
  outcome: inactive
[8]
  outcome: inactive
[9]
  outcome: inactive
[10]
  outcome: inactive
[11]
  outcome: inactive
[12]
  outcome: inactive
[13]
  outcome: inactive
[14]
  outcome: inactive
[15]
  outcome: inactive
[16]
  outcome: inactive

## CO[C@@]1(NC(=O)Cc2cccs2)C(=O)N2C(C(=O)O)=C(COC(N)=O)CS[C@@H]21
[17]
  outcome: inactive
[2]
  outcome: inactive
[3]
  Potency: inactive
[18]
  outcome: inactive
[19]
  Potency: inactive
[4]
  outcome: inactive
[5]
  outcome: inactive
[6]
  outcome: inactive
[7]
  outcome: inactive
[8]
  outcome: inactive
[9]
  outcome: inactive
[10]
  outcome: inactive
[11]
  outcome: inactive
[12]
  outcome: inactive
[13]
  outcome: inactive
[14]
  outcome: inactive
[15]
  outcome: inactive

## c1ccc(B(c2ccccc2)c2ccccc2)cc1
[1]
  outcome: inactive
[2]
  outcome: inactive
[3]
  Potency: inactive
[19]
  Potency: 61.1 µM (active)
[4]
  outcome: inactive
[5]
  outcome: inactive
[6]
  outcome: inactive
[7]
  outcome: inactive
[8]
  outcome: inactive
[9]
  outcome: inactive
[10]
  outcome: inactive
[12]
  outcome: inactive
[13]
  outcome: inactive
[14]
  outcome: inactive
[15]
  outcome: inactive
[20]
  Potency: inactive

## CCCCC1CCC(O)CC1 (stereo not given)
[1]
  outcome: inactive
[2]
  outcome: inactive
[3]
  Potency: inactive
[18]
  outcome: inactive
[19]
  Potency: inactive
[4]
  outcome: inactive
[5]
  outcome: inactive
[6]
  outcome: inactive
[7]
  outcome: inactive
[8]
  outcome: inactive
[9]
  outcome: inactive
[10]
  outcome: inactive
[11]
  outcome: inactive
[12]
  outcome: inactive
[13]
  outcome: inactive
[14]
  outcome: inactive
[15]
  outcome: inactive
[20]
  Potency: inactive

## C=CCCCCCCCCC(=O)OCCCC
[1]
  outcome: inactive
[2]
  outcome: inactive
[3]
  Potency: inactive
[18]
  outcome: inactive
[19]
  Potency: inactive
[4]
  outcome: inactive
[5]
  outcome: inactive
[6]
  outcome: inactive
[7]
  outcome: inactive
[8]
  outcome: inactive
[9]
  outcome: inactive
[10]
  outcome: inactive
[11]
  outcome: inactive
[12]
  outcome: inactive
[13]
  outcome: inactive
[14]
  outcome: inactive
[15]
  outcome: inactive

## Cn1c(=O)c2c(ncn2CCO)n(C)c1=O
[17]
  outcome: inactive
[2]
  outcome: inactive
[3]
  Potency: inactive
[18]
  outcome: inactive
[19]
  Potency: inactive
[4]
  outcome: inactive
[5]
  outcome: inactive
[6]
  outcome: inactive
[7]
  outcome: inactive
[8]
  outcome: inactive
[9]
  outcome: inactive
[10]
  outcome: inactive
[11]
  outcome: inactive
[12]
  outcome: inactive
[13]
  outcome: inactive
[14]
  outcome: inactive
[15]
  outcome: inactive

## O=C[O][Al]([O]C=O)[O]C=O
[1]
  outcome: inactive
[2]
  outcome: inactive
[18]
  outcome: inactive
[4]
  outcome: inactive
[5]
  outcome: inactive
[6]
  outcome: inactive
[7]
  outcome: inactive
[8]
  outcome: inactive
[9]
  outcome: inactive
[10]
  outcome: inactive
[12]
  outcome: inactive
[13]
  outcome: inactive
[14]
  outcome: inactive
[15]
  outcome: inactive
[20]
  Potency: inactive
[16]
  outcome: inactive

## CNCCS(=O)(=O)O
[1]
  outcome: inactive
[2]
  outcome: inactive
[3]
  Potency: inactive
[18]
  outcome: inactive
[19]
  Potency: inactive
[4]
  outcome: inactive
[5]
  outcome: inactive
[6]
  outcome: inactive
[7]
  outcome: inactive
[8]
  outcome: inactive
[9]
  outcome: inactive
[10]
  outcome: inactive
[12]
  outcome: inactive
[13]
  outcome: inactive
[14]
  outcome: inactive
[15]
  outcome: inactive
[20]
  Potency: inactive
[16]
  outcome: inactive

— PubChem BioAssay (Tox21)
